Data taken from PubChem BioAssay.
Calls of active or inactive are those of the source. Rule as the data show it: active = nuclear beta-catenin stimulation mostly above about 4.2% (no sharp cut-off); inactive = mostly below about 10%.

Assay: stimulators of nuclear beta-catenin in C2C12, primary screen, imaging, WNT3A-conditioned medium, mouse C2C12, NPC library (AID 1117326); also: reference of the scale not given here
Conditions: at 10 µM, stronger effect = higher value

| SMILES | nuclear beta-catenin stimulation |
| --- | --- |
| O=C(O)CSCC(=O)NC1CCSC1=O (centres undefined) | -0.4% (inactive) |
| CCCCOc1cc(C(=O)NCCN(CC)CC)c2ccccc2n1 | 5.7% (inactive) |
| Cc1ccc(C(=O)c2ccc(CC(=O)O)n2C)cc1 | 5.9% (inactive) |
| CN1C(C(=O)Nc2ccccn2)=C(O)c2sccc2S1(=O)=O | 0.8% (inactive) |
| C[C@@H]1CN(c2c(F)c(F)c3c(=O)c(C(=O)O)cn(C4CC4)c3c2F)C[C@H](C)N1 | -0.9% (inactive) |
| CCCCC(=O)O[C@]1(C(=O)CO)[C@@H](C)C[C@H]2[C@@H]3CCC4=CC(=O)C=C[C@]4(C)[C@@]3(F)[C@@H](O)C[C@@]21C | 2.9% (inactive) |
| CCOc1ccc(NC(C)=O)cc1 | -0.6% (inactive) |
| Cc1ccsc1/C=C/C1=NCCCN1C | -0.7% (inactive) |
| CO[C@]12C[C@@H](COC(=O)c3cncc(Br)c3)CN(C)[C@@H]1Cc1cn(C)c3cccc2c13 | 0.8% (inactive) |
| O=C(O)[C@@H](O)[C@H](O)[C@H](O)[C@@H](O)C(=O)O | -1.3% (inactive) |
| O=C1c2ccccc2C(=O)c2c1ccc(O)c2O | 1.2% (inactive) |
| Cc1c(C(=O)O)c(O)cc2c1C(=O)c1c(O)c([C@@H]3O[C@H](CO)[C@@H](O)[C@H](O)[C@H]3O)c(O)c(O)c1C2=O | 0% (inactive) |
| Cc1nc(-c2ccc(OCC(C)C)c(C#N)c2)sc1C(=O)O | 1.3% (inactive) |
| CC(=O)Oc1c(C)c(C)c2c(c1C)CC[C@@](C)(CCC[C@H](C)CCC[C@H](C)CCCC(C)C)O2 | 1.7% (inactive) |
| Nc1ccc(C(=O)O)c(O)c1 | 0.9% (inactive) |
| CC1=NN(c2ccccc2)C(=O)C1 | 0.5% (inactive) |
| Cc1cc(=O)n(-c2ccccc2)n1C | 1.1% (inactive) |
| C=C[C@@]1(C)CC(=O)[C@]2(O)[C@@]3(C)[C@@H](O)CCC(C)(C)[C@@H]3[C@H](O)[C@H](OC(C)=O)[C@@]2(C)O1 | 1.1% (inactive) |
| COC(=O)[C@@H](N)CS | -1.4% (inactive) |

| SMILES | nuclear beta-catenin stimulation |
| --- | --- |
| N=C(N)N | -1.9% (inactive) |
| CC(=O)Nc1cccc(O)c1 | -0.7% (inactive) |
| NCC1CCC(C(=O)O)CC1 (centres undefined) | 0.7% (inactive) |
| CC1=CC(=O)c2ccccc2C1=O | 25% (inactive) |
| C/C=C1\[C@H]2C=C(C)C[C@]1(N)c1ccc(=O)[nH]c1C2 | -0.8% (inactive) |
| CCCCCCCCCCCCCCCCC(C(=O)O)C(O)(CC(=O)O)C(=O)O (centres undefined) | -0.9% (inactive) |
| O=C(O)CCC(=O)c1ccc(-c2ccccc2)cc1 | 4.2% (inactive) |
| O=C1c2ccccc2C(=O)C1c1ccccc1 | 0.3% (inactive) |
| COc1cc(OC)cc(OC)c1 | 1.2% (inactive) |
| O=C1OCCN1/N=C/c1ccc([N+](=O)[O-])o1 | 1.7% (inactive) |
| Cc1onc(-c2ccccc2Cl)c1C(=O)N[C@@H]1C(=O)N2[C@@H]1SC(C)(C)[C@@H]2C(=O)O | 0.5% (inactive) |
| Oc1cc(O)c2c(c1)O[C@H](c1ccc(O)c(O)c1)[C@H](O)C2 | -1.4% (inactive) |
| CCN(CC)CCNc1ccc(CO)c2sc3ccccc3c(=O)c12 | 63.7% (active) |
| Nc1ccc(S(=O)(=O)Nc2nccs2)cc1 | 0% (inactive) |
| CCC(C)n1ncn(-c2ccc(N3CCN(c4ccc(OC[C@H]5CO[C@](Cn6cncn6)(c6ccc(Cl)cc6Cl)O5)cc4)CC3)cc2)c1=O (some centres undefined) | 36.2% (inactive) |
| NCCCC[C@H](N[C@@H](CCc1ccccc1)C(=O)O)C(=O)N1CCC[C@H]1C(=O)O | 0.4% (inactive) |
| O=c1[nH]cnc2nc[nH]c12 | -0.2% (inactive) |
| COc1ccccc1OCC(O)CO (centres undefined) | 1.9% (inactive) |

Same assay, conditions: stimulation, at 2 µM, stronger effect = higher value

| SMILES | nuclear beta-catenin stimulation [%] |
| --- | --- |
| O=C(O)CSCC(=O)NC1CCSC1=O (centres undefined) | 1.1 |
| CCCCOc1cc(C(=O)NCCN(CC)CC)c2ccccc2n1 | 1.8 |
| Cc1ccc(C(=O)c2ccc(CC(=O)O)n2C)cc1 | 3.5 |
| CN1C(C(=O)Nc2ccccn2)=C(O)c2sccc2S1(=O)=O | 1 |
| C[C@@H]1CN(c2c(F)c(F)c3c(=O)c(C(=O)O)cn(C4CC4)c3c2F)C[C@H](C)N1 | 1.1 |
| CCCCC(=O)O[C@]1(C(=O)CO)[C@@H](C)C[C@H]2[C@@H]3CCC4=CC(=O)C=C[C@]4(C)[C@@]3(F)[C@@H](O)C[C@@]21C | 5.5 |
| CCOc1ccc(NC(C)=O)cc1 | -0.9 |
| Cc1ccsc1/C=C/C1=NCCCN1C | 0.1 |
| CO[C@]12C[C@@H](COC(=O)c3cncc(Br)c3)CN(C)[C@@H]1Cc1cn(C)c3cccc2c13 | 2.5 |
| O=C(O)[C@@H](O)[C@H](O)[C@H](O)[C@@H](O)C(=O)O | -0.3 |
| O=C1c2ccccc2C(=O)c2c1ccc(O)c2O | 0.3 |
| Cc1c(C(=O)O)c(O)cc2c1C(=O)c1c(O)c([C@@H]3O[C@H](CO)[C@@H](O)[C@H](O)[C@H]3O)c(O)c(O)c1C2=O | 0.8 |
| Cc1nc(-c2ccc(OCC(C)C)c(C#N)c2)sc1C(=O)O | 0.4 |
| CC(=O)Oc1c(C)c(C)c2c(c1C)CC[C@@](C)(CCC[C@H](C)CCC[C@H](C)CCCC(C)C)O2 | 2 |
| Nc1ccc(C(=O)O)c(O)c1 | 1.5 |
| CC1=NN(c2ccccc2)C(=O)C1 | 0.8 |
| Cc1cc(=O)n(-c2ccccc2)n1C | 0.3 |
| C=C[C@@]1(C)CC(=O)[C@]2(O)[C@@]3(C)[C@@H](O)CCC(C)(C)[C@@H]3[C@H](O)[C@H](OC(C)=O)[C@@]2(C)O1 | 0.6 |
| COC(=O)[C@@H](N)CS | 2.3 |

| SMILES | nuclear beta-catenin stimulation [%] |
| --- | --- |
| N=C(N)N | 0.6 |
| CC(=O)Nc1cccc(O)c1 | 2.5 |
| NCC1CCC(C(=O)O)CC1 (centres undefined) | 0.5 |
| CC1=CC(=O)c2ccccc2C1=O | 0.1 |
| C/C=C1\[C@H]2C=C(C)C[C@]1(N)c1ccc(=O)[nH]c1C2 | -0.8 |
| CCCCCCCCCCCCCCCCC(C(=O)O)C(O)(CC(=O)O)C(=O)O (centres undefined) | -0.6 |
| O=C(O)CCC(=O)c1ccc(-c2ccccc2)cc1 | 0.6 |
| O=C1c2ccccc2C(=O)C1c1ccccc1 | 0.6 |
| COc1cc(OC)cc(OC)c1 | -0.8 |
| O=C1OCCN1/N=C/c1ccc([N+](=O)[O-])o1 | -0.6 |
| Cc1onc(-c2ccccc2Cl)c1C(=O)N[C@@H]1C(=O)N2[C@@H]1SC(C)(C)[C@@H]2C(=O)O | 0.3 |
| Oc1cc(O)c2c(c1)O[C@H](c1ccc(O)c(O)c1)[C@H](O)C2 | 1.2 |
| CCN(CC)CCNc1ccc(CO)c2sc3ccccc3c(=O)c12 | 1.8 |
| Nc1ccc(S(=O)(=O)Nc2nccs2)cc1 | 0 |
| CCC(C)n1ncn(-c2ccc(N3CCN(c4ccc(OC[C@H]5CO[C@](Cn6cncn6)(c6ccc(Cl)cc6Cl)O5)cc4)CC3)cc2)c1=O (some centres undefined) | 34.3 |
| NCCCC[C@H](N[C@@H](CCc1ccccc1)C(=O)O)C(=O)N1CCC[C@H]1C(=O)O | 0.9 |
| O=c1[nH]cnc2nc[nH]c12 | 1.5 |
| COc1ccccc1OCC(O)CO (centres undefined) | 0.9 |
